According to PubChem BioAssay (EPA / NIEHS):
Results filed as inconclusive are left out. Activity calls are given as the source filed them. How the source made its calls, unless noted: active means hit-call score of the fitted dose curve at least 0.9, where 1 is the maximum; inactive means score below 0.9.

Tests used:
TIMP1, TIMP1 (gene 7076) = assay: LTEA_HepaRG_TIMP1: Life Technologies and Expression Analysis (LTEA) Assay for TIMP1 using HepaRG (AID 2283534); details: mRNA level, 48 h; actives raise or lower the signal
How it was run: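 Bidirectional change in TIMP1 transcript versus 0.5% DMSO, measured by TaqMan qRT-PCR with three housekeeping genes for normalization. HepaRG human liver cells dosed 48 h in duplicate, top concentration 100 uM with half-log dilutions.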

[1] = read-out: Tumor necrosis factor receptor 1 (TNFRSF1A), TNFRSF1A (gene 7132); assay: LTEA_HepaRG_TNFRSF1A: Life Technologies and Expression Analysis (LTEA) Assay for Tumor necrosis factor receptor 1 (TNFRSF1A) using HepaRG (AID 2283535); details: mRNA level, 48 h; actives raise or lower the signal
How it was run: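 mRNA measured by qRT-PCR (TaqMan, Fluidigm arrays) against ACTB/GAPDH/POLR2A housekeepers after 48 h chemical exposure of HepaRG cells. Top concentration 100 uM, half-log 8-point series, duplicates; vehicle 0.5% DMSO, both fit directions.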

[2] = read-out: Thyroid Hormone Responsive (THRSP), THRSP (gene 7069); assay: LTEA_HepaRG_THRSP: Life Technologies and Expression Analysis (LTEA) Assay for Thyroid Hormone Responsive (THRSP) using HepaRG (AID 2283536); details: mRNA level, 48 h; actives raise or lower the signal
How it was run: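 THRSP transcript quantified by Fluidigm qRT-PCR against three housekeeping genes after 48 h chemical exposure of HepaRG cells in serum-free induction medium; eight-point half-log series, top 100 uM, 0.5% DMSO vehicle, duplicate wells.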

[3] = read-out: Cellular tumor antigen p53 (Homo sapiens) (UniProt P04637); assay: LTEA_HepaRG_TP53: Life Technologies and Expression Analysis (LTEA) Assay for Tumor Protein P53 (TP53) using HepaRG (AID 2283537); details: mRNA level, 48 h; actives raise or lower the signal
How it was run: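 Gain or loss of TP53 mRNA signal is scored relative to 0.5% DMSO after 48 h chemical treatment of HepaRG liver cells, tested in duplicate at eight half-log concentrations up to 100 uM.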

[4] = read-out: UDP glucuronosyltransferase (UGT1A1), UGT1A1 (gene 54658); assay: LTEA_HepaRG_UGT1A1: Life Technologies and Expression Analysis (LTEA) Assay for UDP glucuronosyltransferase (UGT1A1) using HepaRG (AID 2283538); details: mRNA level, 48 h; actives raise or lower the signal
How it was run: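 HepaRG, 48 h chemical exposure (top 100 uM, half-log 8-pt, 0.5% DMSO vehicle), duplicate wells; qRT-PCR (TaqMan, Fluidigm array) for UGT1A1 mRNA, housekeeping-normalized; bidirectional curve fit vs DMSO baseline.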

[5] = read-out: UDP glucuronosyltransferase (UGT1A6), UGT1A6 (gene 54578); assay: LTEA_HepaRG_UGT1A6: Life Technologies and Expression Analysis (LTEA) Assay for UDP glucuronosyltransferase (UGT1A6) using HepaRG (AID 2283539); details: mRNA level, 48 h; actives raise or lower the signal
How it was run: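 Expression was quantified by TaqMan qRT-PCR on Fluidigm arrays with ACTB/GAPDH/POLR2A normalization and bidirectional fitting against 0.5% DMSO. HepaRG cells (~100,000/well) were treated in duplicate for 48 h at eight half-log concentrations up to 100 uM in serum-free induction medium.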

[6] = read-out: X-box binding protein 1 (XBP1), XBP1 (gene 7494); assay: LTEA_HepaRG_XBP1: Life Technologies and Expression Analysis (LTEA) Assay for X-box binding protein 1 (XBP1) using HepaRG (AID 2283540); details: mRNA level, 48 h; actives raise or lower the signal
How it was run: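 XBP1 transcript by qRT-PCR (housekeeping-normalized: ACTB, GAPDH, POLR2A) after 48 h chemical treatment of HepaRG cells, 8-point half-log series topping at 100 uM, vehicle 0.5% DMSO. Gain and loss of signal fitted relative to DMSO.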

[7] = LTEA_HepaRG_LDH_cytotoxicity: Cytotoxicity Assessment in the Life Technologies and Expression Analysis (LTEA) Assay (AID 2283563; active means hit-call score of the fitted dose curve at least 0.9, where 1 is the maximum)
How it was run: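 LDH release into culture medium read after 48 h chemical treatment of HepaRG cells. Duplicate wells, eight-point half-log series topping at 100 uM, 0.5% DMSO vehicle and baseline.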

[8] = TOX21_p53_BLA_p2_viability: Viability Assessment in the Tox21 HCT-116 p53 Agonism Beta-lactamase Assay, Phase 2 (AID 2283591; active means hit-call score of the fitted dose curve at least 0.9, where 1 is the maximum;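 further: compound exposure lasted 16 h at 37 °C; actives lower the ATP signal meaning cytotoxicity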)
How it was run: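 Cytotoxicity readout: CellTiter-Glo ATP luminescence, 30 min at room temperature, after the beta-lactamase read. Cells were HCT116 exposed 16 h at 37C to compounds pin-transferred at 217-fold dilution from DMSO stocks.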

[9] = ATG_XTT_Cytotoxicity: Cytotoxicity Assessment in the Attagene TRANS-FACTORIAL HepG2 Assay (AID 2283584; active means hit-call score of the fitted dose curve at least 0.9, where 1 is the maximum)
How it was run: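 Viability endpoint from XTT after 24 h chemical exposure of reporter-transfected human HepG2 liver cells; signal loss fitted relative to DMSO negative control.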

Measured: AC50

Sequence of Cellular tumor antigen p53 (Homo sapiens) (P04637 whole entry, looked up): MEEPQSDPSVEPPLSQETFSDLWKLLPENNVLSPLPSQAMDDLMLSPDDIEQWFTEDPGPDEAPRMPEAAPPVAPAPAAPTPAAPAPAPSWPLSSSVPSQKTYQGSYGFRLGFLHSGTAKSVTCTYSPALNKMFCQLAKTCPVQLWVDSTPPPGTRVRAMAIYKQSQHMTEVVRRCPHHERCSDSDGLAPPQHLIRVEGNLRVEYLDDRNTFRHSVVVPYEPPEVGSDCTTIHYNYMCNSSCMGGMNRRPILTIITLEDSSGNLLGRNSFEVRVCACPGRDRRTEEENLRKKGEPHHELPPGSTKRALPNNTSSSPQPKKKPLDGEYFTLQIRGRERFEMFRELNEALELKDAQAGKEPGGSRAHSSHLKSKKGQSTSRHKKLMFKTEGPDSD

CC(C)CCO
not listed: [9]
inactive: all other assays above

Fc1ccccc1[C@@H](F)COC1CCC(Nc2ncnc3[nH]ncc23)CC1 (some centres undefined)
active: [4] 68 µM | [5] 50 µM
not listed: [9]
inactive: all other assays above

CCn1nc(Cc2ccccc2)cc1C1CCN(C[C@H]2C[C@H](N(C)[C@@H](C(=O)O)C(C)C)C[C@@H]2c2cccc(F)c2)CC1
not listed: [9]
inactive: all other assays above

CCNc1ccccc1
not listed: [9]
inactive: all other assays above

Nc1ccc(Nc2ccccc2)cc1
active: [4] 50 µM
not listed: [9]
inactive: all other assays above

COC(=O)CC(=O)OC
not listed: [9]
inactive: all other assays above

CCOC(=O)c1ccc(C2CCC(NC[C@H](O)COc3ccc(O)c(NS(C)(=O)=O)c3)CC2)cc1 (some centres undefined)
active: [8] 70.1 µM
not listed: [9]
inactive: all other assays above

C1=CCCC=CCCC=CCC1
not listed: [1]
inactive: all other assays above

CC(C)CCCCCCOC(=O)c1ccc(C(=O)OCCCCCCC(C)C)c(C(=O)OCCCCCCC(C)C)c1
not listed: [9]
inactive: all other assays above

CC(C)=CCC/C(C)=C/CO
not listed: [9]
inactive: all other assays above

COc1ccc2sc(C(=O)Nc3nnn[nH]3)c(OC(C)C)c2c1
active: [1] 39 µM | [2] 50 µM | [3] 38.9 µM | [4] 12.9 µM | [5] 50 µM | [8] 13.2 µM
inactive: TIMP1, TIMP1 (gene 7076) | [6] | [7]
